Measurements from PubChem BioAssay AID1159580 (chemical genetic matrix, 2015).
Screen size: about 5,500 compounds; about 2,000 (36%) were called active. Another 18% or so got no clear call; they are omitted. No stated cut-off is given here; in the data, active means normalized growth mostly below about 0.91 (no sharp cut-off); inconclusive means no clear call, values can overlap the other calls; inactive means mostly above about 0.92. The list shows a part of the results.

Test: chemical genetic growth profiling, strain panel (AID 1159580);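 further: tested at 20 µM; growth read once vehicle control cultures reached saturation at 30 °C; 1 = growth at the plate median or of vehicle wells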
Details: S. cerevisiae deletion strains, growth OD
[1] = locus YDL101C, strain DUN1, stronger effect = lower value
[2] = locus YHR030C, strain SLT2, stronger effect = lower value

Measured: normalized growth

O=C(N/N=C\c1cccs1)c1ccccc1CO
inactive: locus YAL013W, strain DEP1, stronger effect = lower value 0.998 | locus YBR229C, strain ROT2, stronger effect = lower value 1.01 | [1] 0.997 | locus YDL134C, strain PPH21, stronger effect = lower value 1 | locus YDR150W, strain NUM1, stronger effect = lower value 1 | locus YEL061C, strain CIN8, stronger effect = lower value 0.994 | locus YGR078C, strain PAC10, stronger effect = lower value 0.994 | locus YGR229C, strain SMI1, stronger effect = lower value 1 | [2] 1 | locus YHR087W, strain rtc3, stronger effect = lower value 1 | locus YJL187C, strain SWE1, stronger effect = lower value 0.989 | locus YJR043C, strain POL32, stronger effect = lower value 0.999 | locus YJR075W, strain HOC1, stronger effect = lower value 0.995 | locus YLR039C, strain RIC1, stronger effect = lower value 0.999 | locus YLR058C, strain SHM2 (second series), stronger effect = lower value 1.01 | locus YLR085C, strain ARP6, stronger effect = lower value 0.996 | locus YLR262C, strain YPT6, stronger effect = lower value 1.04 | locus YML094W, strain GIM5, stronger effect = lower value 0.986 | locus YMR219W, strain ESC1, stronger effect = lower value 1 | locus YMR263W, strain SAP30, stronger effect = lower value 0.997 | locus YMR307W, strain GAS1, stronger effect = lower value 1 | locus YNL128W, strain TEP1, stronger effect = lower value 1.01 | locus YNL153C, strain GIM3, stronger effect = lower value 0.99 | locus YNL298W, strain CLA4 (second series), stronger effect = lower value 1 | locus YNL322C, strain KRE1, stronger effect = lower value 0.996 | locus YNR030W, strain Alg12, stronger effect = lower value 1.01 | locus YOL006C, strain TOP1, stronger effect = lower value 0.994 | locus YPL055C, strain LGE1, stronger effect = lower value 1.01 | locus YPL241C, strain CIN2, stronger effect = lower value 0.992 | locus YPR135W, strain CTF4, stronger effect = lower value 1.04

O=[N+]([O-])c1ccccc1CS(=O)(=O)c1nc2ccccc2s1
inactive: locus YDL214C, strain PRR2, stronger effect = lower value 0.884 | locus YDR477W, strain SNF1, stronger effect = lower value 0.728 | locus YER123W, strain YCK3, stronger effect = lower value 0.821 | locus YER133W, strain GLC7, stronger effect = lower value 0.773 | locus YFR003C, strain YPI1, stronger effect = lower value 0.904 | locus YFR019W, strain FAB1, stronger effect = lower value 0.933 | locus YGR040W, strain KSS1, stronger effect = lower value 0.791 | locus YGR052W, strain FMP48, stronger effect = lower value 0.835 | locus YGR092W, strain DBF2, stronger effect = lower value 0.537 | locus YHR079C, strain IRE1, stronger effect = lower value 0.946 | locus YHR082C, strain KSP1, stronger effect = lower value 0.949 | locus YHR205W, strain SCH9, stronger effect = lower value 0.933 | locus YIL147C, strain SLN1, stronger effect = lower value 0.894 | locus YJL095W, strain BCK1, stronger effect = lower value 0.616 | locus YJL128C, strain PBS2, stronger effect = lower value 0.953 | locus YJL157C, strain FAR1, stronger effect = lower value 0.867 | locus YJR066W, strain TOR1 (second series), stronger effect = lower value 0.832 | locus YJR066W, strain TOR1, stronger effect = lower value 0.753 | locus YKL067W, strain YNK1, stronger effect = lower value 0.921 | locus YKL101W, strain HSL1, stronger effect = lower value 0.902 | locus YLR113W, strain HOG1, stronger effect = lower value 0.887 | locus YLR133W, strain CKI1, stronger effect = lower value 0.916 | locus YML070W, strain DAK1, stronger effect = lower value 0.881 | locus YMR001C, strain CDC5, stronger effect = lower value 0.891 | locus YMR205C, strain PFK2 (second series), stronger effect = lower value 0.91 | locus YNL020C, strain ARK1, stronger effect = lower value 0.918 | locus YNL183C, strain NPR1, stronger effect = lower value 0.871 | locus YNL307C, strain MCK1 (second series), stronger effect = lower value 0.655 | locus YOL136C, strain PFK27, stronger effect = lower value 0.843 | locus YOR061W, strain CKA2, stronger effect = lower value 0.908 | locus YOR119C, strain RIO1, stronger effect = lower value 0.734 | locus YOR231W, strain MKK1, stronger effect = lower value 0.91 | locus YPL031C, strain PHO85, stronger effect = lower value 0.704 | locus YPL153C, strain RAD53, stronger effect = lower value 0.764 | locus YPL204W, strain HRR25, stronger effect = lower value 0.678 | locus YPL256C, strain CLN2, stronger effect = lower value 1.08 | locus YPR106W, strain ISR1, stronger effect = lower value 0.966 | locus YPR111W, strain DBF20, stronger effect = lower value 0.952 | strain NNK1, stronger effect = lower value 0.93
active: locus YAR019C, strain CDC15, stronger effect = lower value 0.862 | locus YBL105C, strain PKC1, stronger effect = lower value 0.895 | locus YBR135W, strain CKS1, stronger effect = lower value 0.89 | locus YBR136W, strain MEC1, stronger effect = lower value 0.883 | locus YBR160W, strain CDC28, stronger effect = lower value 0.886 | locus YDL017W, strain CDC7, stronger effect = lower value 0.894 | locus YDL028C, strain MPS1, stronger effect = lower value 0.892 | [1] 0.889 | locus YDL108W, strain KIN28, stronger effect = lower value 0.889 | locus YDL132W, strain cdc53, stronger effect = lower value 0.828 | locus YDR052C, strain DBF4, stronger effect = lower value 0.87 | locus YDR054C, strain cdc34, stronger effect = lower value 0.855 | locus YDR226W, strain ADK1, stronger effect = lower value 0.878 | locus YFL009W, strain cdc4, stronger effect = lower value 0.855 | locus YFL029C, strain CAK1, stronger effect = lower value 0.849 | locus YFR028C, strain CDC14, stronger effect = lower value 0.863 | [2] 0.671 | locus YJR016C, strain ILV3, stronger effect = lower value 0.871 | locus YKL048C, strain ELM1, stronger effect = lower value 0.755 | locus YKL193C, strain SDS22, stronger effect = lower value 0.864 | locus YKL203C, strain TOR2, stronger effect = lower value 0.711 | locus YLR403W, strain SFP1, stronger effect = lower value 0.503 | locus YMR277W, strain FCP1, stronger effect = lower value 0.852 | locus YNL006W, strain LST8, stronger effect = lower value 0.894 | locus YNL161W, strain CBK1, stronger effect = lower value 0.885 | locus YNL207W, strain RIO2, stronger effect = lower value 0.852 | locus YNL222W, strain SSU72, stronger effect = lower value 0.886 | locus YOL078W, strain AVO1, stronger effect = lower value 0.834 | locus YOR329C, strain SCD5, stronger effect = lower value 0.896 | locus YPL209C, strain IPL1, stronger effect = lower value 0.882 | locus YPR025C, strain CCL1, stronger effect = lower value 0.892 | strain TSCII, stronger effect = lower value 0.848
